± gives the standard deviation.

Holding throughout (settings): modulator concentration 10 µM
For assay [1], the system named is RAW-Dual (murine macrophage reporter line). Put plainly: NF-kB reporter (SEAP) activity fold change vs agonist alone; higher = enhanced NF-kB activity. The gist of the method:
(§1)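 Overnight stimulation with a PRR agonist followed pre-incubation for 1 hour at 37 °C with compound at 10 μM final. This was done in RAW-Dual murine macrophage reporter cells seeded at 50 000 per well in 384-well plates. NF-κB (SEAP, QUANTI-Blue absorbance at 620 nm) and IRF (Lucia luciferase, QUANTI-Luc luminescence) were read from the supernatant. Each reporter's fold change relative to the mean agonist-only control on the same plate was averaged over replicate plates.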

Assay [2] shares this test system. The experiment in a line: IRF reporter (Lucia luciferase) activity fold change vs agonist alone; higher = enhanced IRF activity. The gist of the method: as §1
The test system is the same in assay [3]. The experiment in a line: viability score (confluency relative to resting cells, overnight) (fraction); higher = more viable, active = viable (0.7 or more). The gist of the method: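 Confluency was the readout: RAW-Dual macrophages were imaged with IncuCyte after an overnight exposure to compound at 10 μM final. IncuCyte software produced two masks over all imaged wells. The viability score expresses confluency against resting cells, and both masks had to exceed 70% of resting cells for a compound to meet the cutoff.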

Where [4] appears, read: agonist: CpG ODN 1826 0.5 ug/mL.

On to `O=Cc1cn(CCOc2ccc(Cl)cc2)c2ccccc12`, for which the NF-kB reporter in assay [1] (setting [4]) came out at 1.45 ± 0.12; in assay [1] (agonist: LPS 0.1 ug/mL) it was 0.883 ± 0.07; in assay [1] (agonist: MPLA […]) it was 1.62 ± 0.06. Also, the results for the IRF reporter in assay [2] (agonist: 3'3'-cGAMP 10 ug/mL), in assay [2] (agonist: LPS 0.1 ug/mL) and in assay [2] (agonist: MPLA […]) were 0.685 ± 0.057, 0.773 ± 0.081 and 0.613 ± 0.12, respectively. Also, the viability score in assay [3] is 0.93 (active).
With `CN1CC(c2ccccc2)OC1=O` (stereo unspecified), the NF-kB reporter in assay [1] (setting [4]) is 1.06 ± 0.17; in assay [1] (agonist: LPS 0.1 ug/mL), 0.949 ± 0.083; in assay [1] (agonist: MPLA […]), 1.08 ± 0.093. The IRF reporter amounted to 1.07 ± 0.033 in assay [2] (agonist: 3'3'-cGAMP 10 ug/mL), 1.32 ± 0.2 in assay [2] (agonist: LPS 0.1 ug/mL) and 1.29 ± 0.23 in assay [2] (agonist: MPLA […]). Further, the viability score in assay [3] was 1 (active).
For the compound `CCN(CC)c1ccc(C=NNC(=O)c2ccccc2C)c(O)c1`, the NF-kB reporter is 2.52 ± 0.2 in assay [1] (setting [4]), 1.41 ± 0.092 in assay [1] (agonist: LPS 0.1 ug/mL) and 3.2 ± 0.13 in assay [1] (agonist: MPLA […]). For the same compound, the IRF reporter in assay [2] (agonist: 3'3'-cGAMP 10 ug/mL) was 0.442 ± 0.032; in assay [2] (agonist: LPS 0.1 ug/mL) it was 0.974 ± 0.11; in assay [2] (agonist: MPLA […]), 0.721 ± 0.15. In assay [3], the viability score is 0.444 (inactive).
Regarding `CCN(CC)CCNC(=O)c1cc(S(C)(=O)=O)ccc1OC.Cl`, the NF-kB reporter in assay [1] (setting [4]) amounted to 1.02 ± 0.13; in assay [1] (agonist: LPS 0.1 ug/mL), 1.16 ± 0.078; in assay [1] (agonist: MPLA […]), 0.975 ± 0.021. Further, the figures for the IRF reporter in assay [2] (agonist: 3'3'-cGAMP 10 ug/mL), in assay [2] (agonist: LPS 0.1 ug/mL) and in assay [2] (agonist: MPLA […]) were 0.94 ± 0.056, 0.989 ± 0.11 and 1 ± 0.13, respectively. Besides, in assay [3], the viability score was 0.998 (active).
For `c1ccc2sc(SCCCCSc3nc4ccccc4s3)nc2c1`, the values for the NF-kB reporter in assay [1] (setting [4]), in assay [1] (agonist: LPS 0.1 ug/mL) and in assay [1] (agonist: MPLA […]) were 1.11 ± 0.087, 1.02 ± 0.1 and 0.938 ± 0.035, respectively. Besides, the figures for the IRF reporter in assay [2] (agonist: 3'3'-cGAMP 10 ug/mL), in assay [2] (agonist: LPS 0.1 ug/mL) and in assay [2] (agonist: MPLA […]) were 0.953 ± 0.14, 1.06 ± 0.1 and 0.977 ± 0.17, respectively. Further, in assay [3], the viability score is 0.998 (active).
On to `CCN1CC(CCN2CCOCC2)C(c2ccccc2)(c2ccccc2)C1=O.Cl.O` (stereo unspecified), for which the NF-kB reporter came to 1 ± 0.15 in assay [1] (setting [4]), 1.19 ± 0.24 in assay [1] (agonist: LPS 0.1 ug/mL) and 1.79 ± 0.72 in assay [1] (agonist: MPLA […]). For the same compound, the IRF reporter was 0.919 ± 0.028 in assay [2] (agonist: 3'3'-cGAMP 10 ug/mL), 1.37 ± 0.43 in assay [2] (agonist: LPS 0.1 ug/mL) and 1.03 ± 0.083 in assay [2] (agonist: MPLA […]). The viability score in assay [3] is 1 (active).
Turning to `Cc1ccc(C(=O)NC(=S)Nc2nc(-c3cccc([N+](=O)[O-])c3)cs2)cc1C`, the NF-kB reporter in assay [1] (setting [4]) is 1.02 ± 0.12; in assay [1] (agonist: LPS 0.1 ug/mL), 0.98 ± 0.16; in assay [1] (agonist: MPLA […]) it was 0.977 ± 0.036. Moreover, the IRF reporter worked out at 0.931 ± 0.17 in assay [2] (agonist: 3'3'-cGAMP 10 ug/mL), 1.08 ± 0.094 in assay [2] (agonist: LPS 0.1 ug/mL) and 1.12 ± 0.13 in assay [2] (agonist: MPLA […]). The viability score in assay [3] is 1 (active).
With `NC(=O)CC[C@@H](N)C(=O)O`, the NF-kB reporter in assay [1] (setting [4]) was determined as 1.16 ± 0.31; in assay [1] (agonist: LPS 0.1 ug/mL), 1.05 ± 0.059; in assay [1] (agonist: MPLA […]), 0.953 ± 0.068. In addition, the IRF reporter in assay [2] (agonist: 3'3'-cGAMP 10 ug/mL) came to 0.946 ± 0.046; in assay [2] (agonist: LPS 0.1 ug/mL), 1.37 ± 0.2; in assay [2] (agonist: MPLA […]), 1.23 ± 0.17. The viability score in assay [3] was 1.01 (active).
With `O=C(CN(c1cc(Cl)cc(Cl)c1)S(=O)(=O)c1ccccc1)N1CCCCCC1`, the NF-kB reporter was determined as 1.06 ± 0.13 in assay [1] (setting [4]), 1.13 ± 0.1 in assay [1] (agonist: LPS 0.1 ug/mL) and 1.13 ± 0.068 in assay [1] (agonist: MPLA […]). Further, the IRF reporter is 0.943 ± 0.14 in assay [2] (agonist: 3'3'-cGAMP 10 ug/mL), 0.991 ± 0.062 in assay [2] (agonist: LPS 0.1 ug/mL) and 0.875 ± 0.057 in assay [2] (agonist: MPLA […]). Further, the viability score in assay [3] is 0.996 (active).
Consider `COc1ccc(C(C)NC(=O)c2[nH]nnc2-c2ccc(F)cc2)cc1` (stereo unspecified), for which the results for the NF-kB reporter in assay [1] (setting [4]), in assay [1] (agonist: LPS 0.1 ug/mL) and in assay [1] (agonist: MPLA […]) were 1.17 ± 0.066, 0.983 ± 0.14 and 1.01 ± 0.054, respectively. Also, the IRF reporter was determined as 0.669 ± 0.026 in assay [2] (agonist: 3'3'-cGAMP 10 ug/mL), 1.01 ± 0.094 in assay [2] (agonist: LPS 0.1 ug/mL) and 0.958 ± 0.15 in assay [2] (agonist: MPLA […]). Moreover, the viability score in assay [3] was 0.997 (active).
As to `C=CCN1C(=O)C(C)(C)COc2cc(NC(=O)c3ccc(Br)o3)ccc21`, the NF-kB reporter was determined as 1.25 ± 0.11 in assay [1] (setting [4]), 0.93 ± 0.21 in assay [1] (agonist: LPS 0.1 ug/mL) and 1.07 ± 0.037 in assay [1] (agonist: MPLA […]). The IRF reporter in assay [2] (agonist: 3'3'-cGAMP 10 ug/mL) came to 0.53 ± 0.046; in assay [2] (agonist: LPS 0.1 ug/mL) it was 0.933 ± 0.096; in assay [2] (agonist: MPLA […]), 0.982 ± 0.24. Moreover, in assay [3], the viability score was 0.994 (active).
Consider `COc1ccccc1S(=O)(=O)N1CC(Oc2nc3c(C(F)(F)F)cccc3s2)C1`, for which the results for the NF-kB reporter in assay [1] (setting [4]), in assay [1] (agonist: LPS 0.1 ug/mL) and in assay [1] (agonist: MPLA […]) were 0.935 ± 0.047, 1.18 ± 0.097 and 1.38 ± 0.14, respectively. Moreover, the IRF reporter is 1.4 ± 0.15 in assay [2] (agonist: 3'3'-cGAMP 10 ug/mL), 1.43 ± 0.23 in assay [2] (agonist: LPS 0.1 ug/mL) and 1.5 ± 0.4 in assay [2] (agonist: MPLA […]). The viability score in assay [3] is 1 (active).
As to `O=C(NCCC(CCO)c1ccccc1)Nc1c(F)cccc1F` (stereo unspecified), the NF-kB reporter in assay [1] (setting [4]) stood at 0.929 ± 0.078; in assay [1] (agonist: LPS 0.1 ug/mL), 1.02 ± 0.11; in assay [1] (agonist: MPLA […]) it was 0.898 ± 0.041. The IRF reporter worked out at 0.972 ± 0.059 in assay [2] (agonist: 3'3'-cGAMP 10 ug/mL), 1.05 ± 0.084 in assay [2] (agonist: LPS 0.1 ug/mL) and 0.978 ± 0.075 in assay [2] (agonist: MPLA […]). Moreover, the viability score in assay [3] is 0.98 (active).

The record behind these values is the supplement of paper PMC10646978.
